Experimental data: the supplement of paper PMC12494721
Where a name gives a salt, the structure may show the parent alone. A number with no mark means an inactive call.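 How the source made its calls: for the amine columns active = adjusted P below 0.05 in both replicates with a change the same way and a mean fold change under 0.8 or over 1.25; inactive = the rest.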

What follows are compounds tested on Ruminococcus gnavus DSM 108212 (assay: fold change of Tryptamine concentration vs plate DMSO controls (fold change (ratio)); higher = more amine produced, active = hit call of the paper (significant change in both replicates, either direction)). Conditions: incubation time: 27 h, anaerobic, 37 °C.
Procedure, shortened: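 Each value is the fold change relative to DMSO-only wells on the same plate. Four gut bacterial strains were grown anaerobically in mGAM at 37 °C for 27 h in 80 µL wells, starting at OD 0.1 before a 1:1 dilution, with compounds at 20 µM final (sweeteners 50 µM). Whole cultures were extracted with cold acetonitrile/methanol containing 0.1% formic acid, centrifuged, and amines were quantified by LC–triple-quadrupole MS (dynamic MRM) against external calibration curves with within-batch drift correction. Values are means of 2 biological replicates.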

| Compound | fold change of Tryptamine concentration |
| --- | --- |
| Cc1ccc(C(=O)c2ccc(CC(=O)O)n2C)cc1 [Tolmetin sodium salt dihydrate] (20 µM) | 0.958 |
| CCCSc1nc(N[C@@H]2C[C@H]2c2ccc(F)c(F)c2)c2nnn([C@@H]3C[C@H](OCCO)[C@@H](O)[C@H]3O)c2n1 [Ticagrelor] (20 µM) | 0.748 (active) |
| CNc1ncnc2c1ncn2[C@@H]1O[C@H](CO)[C@@H](O)[C@H]1O [N6-methyladenosine] (20 µM) | 1.04 |
| Cc1c(N(C)CS(=O)(=O)O)c(=O)n(-c2ccccc2)n1C [Dipyrone sodium salt] (20 µM) | 1.03 |
| CN(c1nccc(=O)[nH]1)C1CCN(c2nc3ccccc3n2Cc2ccc(F)cc2)CC1 [Mizolastine] (20 µM) | 0.973 |
| CC(CN(C)C)C(C)(O)Cc1ccc(Cl)cc1 (configuration not stated) [Clobutinol hydrochloride] (20 µM) | 0.975 |
| Oc1c(Cl)cc(Cl)c2cccnc12 [Chloroxine] (20 µM) | 0.589 (active) |
| CC(=O)OCC(=O)[C@@]1(O)CC[C@H]2[C@@H]3CCC4=CC(=O)CC[C@]4(C)[C@@]3(F)[C@@H](O)C[C@@]21C [Fludrocortisone acetate] (20 µM) | 1.01 |
| CC1=C(C(=O)O)N2C(=O)[C@@H](NC(=O)[C@H](N)c3ccc(O)cc3)[C@H]2SC1 [Cefadroxil] (20 µM) | 1 |
| OC[C@H]1O[C@@](CO)(O[C@H]2O[C@H](CO)[C@@H](O)[C@H](O)[C@H]2O)[C@@H](O)[C@@H]1O [Sucrose] (50 µM) | 1.08 |
| CCN(CC)CCOC(=O)C(c1ccccc1)C1CCCCC1 (configuration not stated) [Drofenine hydrochloride] (20 µM) | 0.866 |
| CN(C)CCCN1c2ccccc2Sc2ccccc21 [Promazine hydrochloride] (20 µM) | 0.823 |
| CCc1cccc(CC)c1NC(=O)CN(CC(=O)O)CC(=O)O [Etifenin] (20 µM) | 0.951 |
| CC(Cc1cccc(C(F)(F)F)c1)NCCOC(=O)c1ccccc1 (configuration not stated) [Benfluorex] (20 µM) | 0.786 (active) |
| Cn1c(=O)c2c(ncn2C)n(C)c1=O [Caffeine] (20 µM) | 1.06 |
| O=c1[nH]c(=O)n([C@H]2C[C@H](O)[C@@H](CO)O2)cc1C(F)(F)F [Trifluridine] (20 µM) | 1.07 |
| CCOC(=O)NNc1nncc2ccccc12 [Todralazine hydrochloride] (20 µM) | 0.955 |
